# Experimental data: paper PMC4336329 (PLoS ONE, 2015)
# About 2,200 (0.71%) of roughly 310,000 compounds showed an effect of 50% or more. Effects have a minus sign here. This is one part of a sample in which strong results are shown more often than they occur.
# Biological target: human ether-à-go-go-related gene (hERG) potassium channel (human, UniProt Q12809)
# Experiment: primary screen, population patch clamp on CHO cells stably expressing hERG; higher = less effect of the substance
# Sequence of human ether-à-go-go-related gene (hERG) potassium channel (Q12809 whole entry, looked up): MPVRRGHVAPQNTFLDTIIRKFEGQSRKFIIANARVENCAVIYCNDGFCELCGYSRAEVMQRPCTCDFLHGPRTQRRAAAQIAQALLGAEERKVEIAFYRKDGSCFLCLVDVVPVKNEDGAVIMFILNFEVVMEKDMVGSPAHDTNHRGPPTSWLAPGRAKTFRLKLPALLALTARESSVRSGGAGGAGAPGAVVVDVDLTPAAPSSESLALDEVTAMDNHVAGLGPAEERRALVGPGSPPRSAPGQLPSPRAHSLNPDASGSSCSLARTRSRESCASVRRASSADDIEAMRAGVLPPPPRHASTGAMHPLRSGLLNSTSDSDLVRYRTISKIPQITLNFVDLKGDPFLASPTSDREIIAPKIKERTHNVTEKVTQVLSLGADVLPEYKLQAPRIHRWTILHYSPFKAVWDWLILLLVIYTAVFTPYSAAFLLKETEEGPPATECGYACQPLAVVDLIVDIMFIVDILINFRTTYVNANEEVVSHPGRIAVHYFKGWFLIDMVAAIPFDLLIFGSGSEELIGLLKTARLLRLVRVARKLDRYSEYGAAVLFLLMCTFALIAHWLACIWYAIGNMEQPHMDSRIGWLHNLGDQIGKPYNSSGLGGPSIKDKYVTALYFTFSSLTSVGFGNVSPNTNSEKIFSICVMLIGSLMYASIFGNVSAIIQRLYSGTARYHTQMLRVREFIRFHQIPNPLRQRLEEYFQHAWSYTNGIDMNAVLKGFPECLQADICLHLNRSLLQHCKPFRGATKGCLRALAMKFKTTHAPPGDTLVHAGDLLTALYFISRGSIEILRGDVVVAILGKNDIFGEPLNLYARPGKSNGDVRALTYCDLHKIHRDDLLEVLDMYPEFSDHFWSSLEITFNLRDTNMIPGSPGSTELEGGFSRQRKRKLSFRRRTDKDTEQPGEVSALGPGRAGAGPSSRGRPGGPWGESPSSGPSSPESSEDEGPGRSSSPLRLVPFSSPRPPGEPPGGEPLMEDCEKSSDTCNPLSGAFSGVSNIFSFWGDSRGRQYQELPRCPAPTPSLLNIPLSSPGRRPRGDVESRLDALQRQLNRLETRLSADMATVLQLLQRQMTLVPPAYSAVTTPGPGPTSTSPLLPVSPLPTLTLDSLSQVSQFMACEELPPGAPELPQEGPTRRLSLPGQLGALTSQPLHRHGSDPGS
row,Compound,"hERG current change (%, negative = inhibition) at 1uM [%]"
1,Cc1ccc(C)c(S(=O)(=O)N2CCCOC2CNC(=O)C(=O)NC2CC2)c1 (stereo not drawn),19.9
2,COc1cc(C(C)=O)ccc1OCC(O)CNCC1(N2CCCCC2)CCCCC1.O=C(O)C(=O)O (stereo not drawn),2.35
3,O=C(NCCCCCCNC(=O)NCc1ccco1)NCc1ccco1,6.09
4,C/C(Cn1nc([N+](=O)[O-])cc1C)=N\NC(=O)COc1c(Cl)cc(Cl)cc1Cl,-23.8
5,Cc1ccc(Sc2ncccc2C(=O)O)cc1C,15.6
6,O=S(=O)(NCC(c1cccnc1)N1CCN(Cc2ccccc2)CC1)c1ccc(F)cc1 (stereo not drawn),-42.6
7,Cc1cccc(CN2C[C@]34C=C[C@@H](C[C@@H]3S2(=O)=O)O4)c1,10.3
8,COc1ccc(CN2CCC(C(=O)N(C)CCc3ccc(OC)c(OC)c3)CC2)c(OC)c1.O=C(O)C(=O)O,-18
9,CCOc1cc(/C=N/NC(=O)c2cccnc2)ccc1OCC(N)=O,10.8
10,CCOC(=O)c1c(NC(=S)Nc2ccccc2)sc2c1CCCCC2,12.8
11,COc1ccc2oc(=O)cc(CN3CCOCC3)c2c1,10.4
12,COc1cccc(/C=C/C(=O)Nc2ccc3c(c2)OCCO3)c1OC,15.5
13,Cc1cc(C)nc(SCc2ccc([N+](=O)[O-])cc2)n1,6.29
14,COc1ccccc1CNC(=O)C1CCN(Cc2nc(-c3cccc(Cl)c3)oc2C)CC1,-68.3
15,CCOCCCn1c(=N)c(C(N)=S)cc2c(=O)n3cccc(C)c3nc21,-85.5
16,CNc1nc2cc([N+](=O)[O-])c([N+](=O)[O-])cc2nc1NC,-3.16
17,O=C(Nc1ccc(-c2nc3ccccc3o2)cc1)c1cc(-n2cnnc2)ccc1Cl,6.74
18,CC1CCC(C(C)C)C(OC(=O)Cn2c(-c3ccc(Cl)cc3)[n+](C)c3ccccc32)C1.[Cl-] (stereo not drawn),-58
19,Cc1cc(C(=O)N2CCCC(N3CCN(c4cccc(Cl)c4)CC3)C2)no1 (stereo not drawn),10.5
20,O=C(Nc1ccc(NC(=O)c2cccs2)cc1)c1cccnc1,13.4
21,O=C(O)C(=O)O.c1ccc(-c2ccccc2OCCCCN2CCCCCC2)cc1,-48.2
22,COc1ccc(-n2c(-c3ccc(Br)cc3)c[n+]3c2SC(C)C3)cc1.[Br-] (stereo not drawn),-26
23,Cc1cc2oc(C(=O)N(Cc3ccccc3)c3ccccn3)cc(=O)c2cc1Cl,10.6

row,Compound,"hERG current change (%, negative = inhibition) at 1uM [%]"
1,CCCCN(CCCC)c1ccc(C(=O)c2ccccc2C(=O)O)c(O)c1,-50.5
2,Cc1cccc(C)c1OCC(O)CN1CCN(c2ccccn2)CC1 (stereo not drawn),-1.11
3,O=[N+]([O-])c1ccc(N2CCCC2)c2ncccc12,2.1
4,COc1cc(C(CCN2CCCCC2)c2c(OC)cc(OC)c3c(-c4ccccc4)cc(=O)oc23)cc(OC)c1OC (stereo not drawn),-12
5,C=CCNC(=O)c1ccccc1NC(=O)C1CCN(S(=O)(=O)c2ccc(SC)cc2)CC1,-56.8
6,CC(=O)NC(=S)NNC(=O)CCc1ccccc1,6.91
7,NC(=O)c1cc(Cl)ccc1OCC(=O)N1CCCc2ccccc21,11.4
8,O=C(CN1CCN(c2ccc([N+](=O)[O-])cc2)CC1)c1ccccc1,-9.94
9,CCOC(=O)C(C)Sc1nc2c(c(=O)[nH]c(=O)n2C)n1C/C=C(/C)Cl (stereo not drawn),-62.6
10,CCN1CCCC(OC(=O)Nc2ccccc2)C1 (stereo not drawn),6.59
11,Cc1cccc(CN2CCC(C(=O)Nc3cccc(-c4cccc(F)c4)c3)CC2)n1,-66.1
12,CCN(CC)CCCNC(=O)CNC(=O)c1nn(-c2ccc(OC)cc2)c(=O)c2ccccc12,17.5
13,Cc1cccc(C(=O)O/N=C(\N)CS(=O)(=O)c2ccccc2)c1,5.74
14,COc1ccc(CC2(CO)CCN(Cc3cccn3-c3ccccn3)CC2)cc1,-84.2
15,COc1ccc2cc(C(=O)N3CCCCCC3)sc(=O)c2c1OC,1.33
16,CC(=O)N(C)c1ccc(NC(=O)Nc2ccc(Cl)cc2)cc1,8.67
17,O=C(c1cncc(Br)c1)N1CCN(c2ccc(N3CCOCC3)nn2)CC1,9.87
18,OC(CN1CCN(c2ccc(F)cc2)CC1)c1ccc(Cl)cc1 (stereo not drawn),2.87
19,COc1ccc2c(c1)CCc1c(C(=O)N3CCCCCC3)noc1-2,-1.37
20,COc1cccc(OC)c1C(=O)Nc1nc2ccc([N+](=O)[O-])cc2s1,16.1
21,Cc1ccccc1-n1cc(-c2ccc(Br)cc2)nc1SCC(N)=O,10.3
22,COC(=O)/C=c1/s/c(=C(\C#N)C(=O)NCc2ccco2)n(-c2ccccc2)c1=O,14.8
23,O=C(O)c1ccc(S(=O)(=O)N(CCc2ccccc2)Cc2ccc(Cl)cc2)cc1,11.5

row,Compound,"hERG current change (%, negative = inhibition) at 1uM [%]"
1,CCC1=Nc2cc(C(=O)NCCCN3CCOCC3)ccc2Sc2ccc(Br)cc21,15.9
2,Br.COc1cccc(C(=O)CN2C3=NCCCN3c3ccccc32)c1,-61.2
3,O=C(CSc1nc2c(cnn2-c2ccc(F)cc2)c(=O)[nH]1)N1CCCCCC1,11
4,O=C(CCNC(=O)c1ccccc1Cl)NCC1CCCO1 (stereo not drawn),-9.04
5,O=C(CNCc1cccc2ccccc12)Nc1ccccc1[N+](=O)[O-],1.68
6,Cc1cc([N+](=O)[O-])ccc1NC(=O)CN1CCN(Cc2ccccc2)CC1,-73.7
7,COc1ccc(CN(CCN(C)C)c2ccccn2)cc1.O=C(O)/C=C\C(=O)O,-0.0995
8,CC(Oc1ccc(Cl)cc1)C(=O)OCC(=O)Nc1ncc(Cl)cc1Cl (stereo not drawn),3.29
9,Cc1ccc(NS(=O)(=O)c2ccc3c(c2)N(C)CCO3)cc1,-79.6
10,CCOC(=O)C1(Cc2cccc(OC)c2)CCN(Cc2cccn2-c2nccs2)CC1,-77.7
11,CCOC(=O)C1=C(Cn2cnc3ccccc32)NC(=O)NC1c1cc(C)ccc1C (stereo not drawn),12.2
12,Cc1ccc(NC(=O)CCN2CCN(C/C=C/c3ccccc3)CC2)cc1.Cl,-86.3
13,CN(C)CCCN(C(=O)C1=COCCO1)c1nc2ccc(Br)cc2s1.Cl,-25.1
14,CCC1(CC)NC(=O)N(CC(=O)OCC(=O)Nc2ccc(C(F)(F)F)cc2)C1=O,2.71
15,S=C(Nc1ccc(Cl)cc1)N(CCCN1CCOCC1)Cc1ccco1,-8.98
16,COc1cccc(NC(=O)CN2C(=O)COc3ccc(Cl)cc32)c1,8.19
17,O=C(CN1CCN(Cc2ccc3c(c2)OCO3)CC1)Nc1ccc2c(c1)OCO2,-64.3
18,CN(C)c1ccc(C(CNC(=O)c2ccco2)N2CCCC2)cc1 (stereo not drawn),13.2
19,COC(=O)C1C(O)CCC2CN3CCc4c([nH]c5ccccc45)C3CC21 (stereo not drawn),1.1
20,Cc1ccc(-c2csc3nc(C(C)C)oc(=O)c23)c(C)c1,13.5
21,Cn1c(=O)[nH]c(=O)c2c1nc(SCCO)n2CCCc1ccccc1,5.4
22,CCOC(=O)c1cnc2ccc(OCC)cc2c1NCc1cccnc1.Cl,-75.3
23,O=C(CN1CCN(C(=O)c2ccccc2)CC1)Nc1ccccc1,3.18

row,Compound,"hERG current change (%, negative = inhibition) at 1uM [%]"
1,OCCC1CN(CCCn2cccn2)CCN1Cc1ccccc1 (stereo not drawn),8.59
2,COC(=O)c1ccc(C(=O)NC2CCCc3c2cnn3-c2ccc(C)c(C)c2)cc1 (stereo not drawn),12.4
3,CCOC(=O)C1(CC2CC2)CCN(Cc2cn[nH]c2-c2ccccc2)CC1,-65.5
4,O=C(CN=C1NS(=O)(=O)c2ccccc21)OCC(=O)c1ccccc1,10.8
5,CCOC(=O)c1sc2ncnc(N3CCN(CC)CC3)c2c1C,-9.54
6,CCOCCCn1c(=N)c(S(=O)(=O)c2ccc(C)cc2)cc2c(=O)n3cc(C)ccc3nc21,16.1
7,O=C(O)C(=O)O.c1ccc(COc2ccc(OCCCN3CCCC3)cc2)cc1,-39.1
8,O=C(COC(=O)c1nc(Cl)c(Cl)c(Cl)c1Cl)NCc1ccccc1,3.59
9,Cl.O=S1(=O)N=C(N(CCO)/N=C/c2ccncc2)c2ccccc21,7.58
10,C=CCn1c(SCC(=O)Nc2cccnc2Cl)nnc1-c1ccc(C(C)(C)C)cc1,9.68
11,Cl.O=[N+]([O-])c1ccccc1/C=N/NC1=NCCCCC1,-0.325
12,O=c1cc(-c2ccccc2)oc2ccccc12,13
13,Cn1c(N)c(C(=O)COc2ccc(Cl)cc2Cl)c(=O)n(C)c1=O,12.3
14,C=CCn1c(SCC(=O)NC2CCCC2)nc2c([nH]c3ccccc32)c1=O,-16.9
15,CCN(CC(=O)NCc1ccc(Cl)cc1)C(=O)CCC(=O)c1ccc(C)cc1,-8.96
16,CCCCCCCN1CCC(=O)N([C@H](CO)Cc2ccccc2)CC1,-77.2
17,COc1cccc(NC(=O)NC2(C(F)(F)F)Oc3ccccc3O2)c1,8.19
18,Cc1ccc2c(c1)c1c3n2CCN=C3CCC1.Cl,-65.6
19,Cc1cc(Br)cc2c1N(C)C(=O)C2(c1ccc(O)cc1)c1ccc(O)cc1,12
20,CN(C)C(=O)CN1CCN(Cc2nc(CC3CC3)no2)CC1,7.17
21,CCC(CC)C(=O)Nc1ccc(C)c(O)c1,5.34
